Assay results from the supplement of paper PMC6555819.

Key:
Experiment in all cases: PBM binding z-score (relative to random genomic background probes); higher = stronger binding; sequences stand for … in GC…GCGATTGACAGCGTAGAATGAAGG
[1] = tested on: RARb homodimer (NR concentration 270 nM)
Procedure, shortened: (§1)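 The probes on custom Agilent 4×180K protein-binding microarrays were double-stranded, with 34-nt variable regions bearing direct-repeat seeds, single-nucleotide variants, half-site ablations and random human genomic background sequences. Incubation lasted 1 h with ligand-free nuclear receptor dimers in PBS pH 7.4, 2% milk, 0.02% Triton X-100, 1 mM DTT, 0.2 mg/mL BSA and 0.4 mg/ml salmon testes DNA. Antibodies against each partner (one per run) detected bound dimers, and fluorescence scans were regression-normalized. Binding z-scores take the random background probes as reference.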

[2] = tested on: RARg:RXRa (NR concentration 270 nM, RXRa partner concentration 90 nM)
Procedure, shortened: as §1

[3] = tested on: RARg homodimer (NR concentration 270 nM)
Procedure, shortened: as §1

[4] = tested on: RXRa DBDmut IVT, anti-RXR (DBD mutation: RXRa K156A/R161A, NR concentration 90 nM)
Procedure, shortened: as §1

[5] = tested on: RXRa homodimer (NR concentration 180 nM)
Procedure, shortened: as §1

[6] = tested on: THRa:RXRa (NR concentration 90 nM, RXRa partner concentration 90 nM)
Procedure, shortened: as §1

[7] = tested on: THRa homodimer (NR concentration 90 nM)
Procedure, shortened: as §1

[8] = tested on: VDR homodimer (NR concentration 270 nM)
Procedure, shortened: as §1

GCGGACAGGTGAAACGCAGGTAACTCAGGGTGGC
PBM binding z-score [1]: 0.239
PBM binding z-score [2]: 1.13
PBM binding z-score [3]: 0.717
PBM binding z-score [4]: -0.341
PBM binding z-score [5]: 0.426
PBM binding z-score [6]: 1.41
PBM binding z-score [7]: -0.55
PBM binding z-score [8]: -0.834

ACTATTAGTCGACTTAGGGCAACCGATACGACGC
PBM binding z-score [1]: 0.58
PBM binding z-score [2]: 0.342
PBM binding z-score [3]: 0.707
PBM binding z-score [4]: 0.415
PBM binding z-score [5]: 0.416
PBM binding z-score [6]: 1.09
PBM binding z-score [7]: 0.02
PBM binding z-score [8]: -0.338

TCTAGTAGATCAGCAGGTTAAGAAAGCTGGCCAA
PBM binding z-score [1]: -0.0798
PBM binding z-score [2]: -0.00824
PBM binding z-score [3]: -0.453
PBM binding z-score [4]: 0.645
PBM binding z-score [5]: 0.438
PBM binding z-score [6]: 0.0763
PBM binding z-score [7]: -1.15
PBM binding z-score [8]: -0.213

TGAATGAGGTTAAAGATCTGGGAACGTGGCGTCG
PBM binding z-score [1]: 0.638
PBM binding z-score [2]: 1.65
PBM binding z-score [3]: 1.42
PBM binding z-score [4]: 1.24
PBM binding z-score [5]: 2.49
PBM binding z-score [6]: 2.26
PBM binding z-score [7]: 0.597
PBM binding z-score [8]: 0.872

CCGACCGGGGCAGAAAGGTTACCATACCATCCGG
PBM binding z-score [1]: 2.41
PBM binding z-score [2]: 2.1
PBM binding z-score [3]: 1.87
PBM binding z-score [4]: -0.807
PBM binding z-score [5]: 1.89
PBM binding z-score [6]: 1.53
PBM binding z-score [7]: -0.148
PBM binding z-score [8]: 0.0914

AAATGTAGGTTATCGGGTCATTCAGTTTGCGCAT
PBM binding z-score [1]: 3.09
PBM binding z-score [2]: 3.27
PBM binding z-score [3]: 2.33
PBM binding z-score [4]: 1.88
PBM binding z-score [5]: 3.42
PBM binding z-score [6]: 3.41
PBM binding z-score [7]: 2.84
PBM binding z-score [8]: 4

CCTGCTAGGTCGTGGTCAGCTAATCTACAGTATG
PBM binding z-score [1]: 1.21
PBM binding z-score [2]: 0.958
PBM binding z-score [3]: 1.4
PBM binding z-score [4]: 0.759
PBM binding z-score [5]: 0.607
PBM binding z-score [6]: 0.876
PBM binding z-score [7]: 0.18
PBM binding z-score [8]: -0.0912

TCTTGTAGATCAGCAGGTTAAGAACGCTGGCCAA
PBM binding z-score [1]: -0.0185
PBM binding z-score [2]: -0.0606
PBM binding z-score [3]: -0.396
PBM binding z-score [4]: 0.288
PBM binding z-score [5]: 0.146
PBM binding z-score [6]: -0.0457
PBM binding z-score [7]: -0.571
PBM binding z-score [8]: -0.247

GTACCAAGGTGAATAGGGCGTTGATGAGTAGGCG
PBM binding z-score [1]: 1.21
PBM binding z-score [2]: 1.13
PBM binding z-score [3]: 0.952
PBM binding z-score [4]: -0.247
PBM binding z-score [5]: 0.599
PBM binding z-score [6]: 1.36
PBM binding z-score [7]: 0.767
PBM binding z-score [8]: 0.221

CCTACTGGGCCATAAGGTCATTGATATCAACGTT
PBM binding z-score [1]: 3.91
PBM binding z-score [2]: 3.77
PBM binding z-score [3]: 3.15
PBM binding z-score [4]: 1.01
PBM binding z-score [5]: 3.28
PBM binding z-score [6]: 4.14
PBM binding z-score [7]: 4.56
PBM binding z-score [8]: 2.93

ACTAGCAGGCCAAGGGTCAATCAAGATTAGTCCG
PBM binding z-score [1]: 3.46
PBM binding z-score [2]: 4.36
PBM binding z-score [3]: 3.8
PBM binding z-score [4]: 0.567
PBM binding z-score [5]: 4.62
PBM binding z-score [6]: 2.76
PBM binding z-score [7]: -0.086
PBM binding z-score [8]: 0.551

CAAACTAGGTCAAGATGTCAAAGTCCGCTTCCCG
PBM binding z-score [1]: 3.53
PBM binding z-score [2]: 4.72
PBM binding z-score [3]: 5.27
PBM binding z-score [4]: 1.76
PBM binding z-score [5]: 3.43
PBM binding z-score [6]: 2.86
PBM binding z-score [7]: 1.04
PBM binding z-score [8]: 0.881

CCGACTGGGGGAAAGGTTACCATACTCAGTACGA
PBM binding z-score [1]: 2.1
PBM binding z-score [2]: 2.79
PBM binding z-score [3]: 1.78
PBM binding z-score [4]: 0.141
PBM binding z-score [5]: 3.06
PBM binding z-score [6]: 2.14
PBM binding z-score [7]: 0.672
PBM binding z-score [8]: 0.298

CAGCCTAGCTCAGGGCCAGTATAGGAGGAACGTT
PBM binding z-score [1]: -0.467
PBM binding z-score [2]: -0.693
PBM binding z-score [3]: -0.422
PBM binding z-score [4]: -0.824
PBM binding z-score [5]: -0.971
PBM binding z-score [6]: -0.848
PBM binding z-score [7]: -0.716
PBM binding z-score [8]: -0.754

TAGCCTAGGTCATTCAGGGGCCAGTCTAGAAAGC
PBM binding z-score [1]: 3.1
PBM binding z-score [2]: 5.97
PBM binding z-score [3]: 4.33
PBM binding z-score [4]: 1.66
PBM binding z-score [5]: 2.98
PBM binding z-score [6]: 3.27
PBM binding z-score [7]: 0.478
PBM binding z-score [8]: 1.43

TATACAGGGTCATAGGCCAGAGTACGAATGTCGA
PBM binding z-score [1]: 3.08
PBM binding z-score [2]: 5.43
PBM binding z-score [3]: 4.72
PBM binding z-score [4]: 2.94
PBM binding z-score [5]: 6.27
PBM binding z-score [6]: 3.5
PBM binding z-score [7]: 0.758
PBM binding z-score [8]: 3.52

CGTCCAAGGTCCTAGGAGGTCAGTGAAGACAGAT
PBM binding z-score [1]: 2.93
PBM binding z-score [2]: 2.53
PBM binding z-score [3]: 2.38
PBM binding z-score [4]: 0.216
PBM binding z-score [5]: 2.14
PBM binding z-score [6]: 4.08
PBM binding z-score [7]: 0.834
PBM binding z-score [8]: 1.06

GCTATTAGTTGAAAGGGTAACCGAATGATTCTCG
PBM binding z-score [1]: 0.907
PBM binding z-score [2]: 0.593
PBM binding z-score [3]: 0.407
PBM binding z-score [4]: 1.01
PBM binding z-score [5]: 0.952
PBM binding z-score [6]: 0.527
PBM binding z-score [7]: 0.212
PBM binding z-score [8]: -0.0669

CCGACTGGGGCAAAGGTTGCCATACTCAGTACGA
PBM binding z-score [1]: 0.697
PBM binding z-score [2]: 1.32
PBM binding z-score [3]: 0.395
PBM binding z-score [4]: -0.142
PBM binding z-score [5]: 1.32
PBM binding z-score [6]: 0.333
PBM binding z-score [7]: -0.54
PBM binding z-score [8]: 0.111

TAGCCTAGGTCATGGGGCAGTATACCACGCGAAC
PBM binding z-score [1]: 2.71
PBM binding z-score [2]: 4.3
PBM binding z-score [3]: 4.2
PBM binding z-score [4]: 0.354
PBM binding z-score [5]: 3.61
PBM binding z-score [6]: 3.23
PBM binding z-score [7]: 1.44
PBM binding z-score [8]: 0.585

TCTTGTAGATCAACAGGAGATTAAGAAAGATCGA
PBM binding z-score [1]: -1.12
PBM binding z-score [2]: -0.112
PBM binding z-score [3]: -0.181
PBM binding z-score [4]: 0.2
PBM binding z-score [5]: 0.147
PBM binding z-score [6]: -0.777
PBM binding z-score [7]: -1.13
PBM binding z-score [8]: -0.417

GATACAGGGTCAAGGCCAGACTACGCGTATTGAT
PBM binding z-score [1]: 3.74
PBM binding z-score [2]: 5.51
PBM binding z-score [3]: 5.17
PBM binding z-score [4]: 2.76
PBM binding z-score [5]: 5.73
PBM binding z-score [6]: 3.8
PBM binding z-score [7]: 1.55
PBM binding z-score [8]: 2.1

TCTTGTAGATCAAGCAGGTTAAGAAAGCCTGAGT
PBM binding z-score [1]: 0.31
PBM binding z-score [2]: 0.0826
PBM binding z-score [3]: -0.299
PBM binding z-score [4]: 0.319
PBM binding z-score [5]: 0.444
PBM binding z-score [6]: 0.331
PBM binding z-score [7]: -0.339
PBM binding z-score [8]: 0.113

TAGCCTAGGTCATTGGGCCAGTATCGTACGCATC
PBM binding z-score [1]: 2.91
PBM binding z-score [2]: 3.85
PBM binding z-score [3]: 4
PBM binding z-score [4]: 1.73
PBM binding z-score [5]: 2.84
PBM binding z-score [6]: 2.87
PBM binding z-score [7]: 1.01
PBM binding z-score [8]: 1.43

TCTCGGAGGACACGATGGTCAGAGCTTTCCAGAG
PBM binding z-score [1]: 0.682
PBM binding z-score [2]: 0.274
PBM binding z-score [3]: 1.24
PBM binding z-score [4]: 0.266
PBM binding z-score [5]: 0.00404
PBM binding z-score [6]: 1.05
PBM binding z-score [7]: 0.363
PBM binding z-score [8]: -0.307

GCTAGTTGGTCAGTAAAAGGTCACAGACCGGTCG
PBM binding z-score [1]: 5.24
PBM binding z-score [2]: 5.64
PBM binding z-score [3]: 5.2
PBM binding z-score [4]: 0.262
PBM binding z-score [5]: 5.7
PBM binding z-score [6]: 3.79
PBM binding z-score [7]: 1.68
PBM binding z-score [8]: 1.13

ACTAGCAGGCCAAGGCTCACTCAAGATTAGTCCG
PBM binding z-score [1]: -0.234
PBM binding z-score [2]: -0.222
PBM binding z-score [3]: 0.0156
PBM binding z-score [4]: -0.206
PBM binding z-score [5]: -0.0748
PBM binding z-score [6]: -0.43
PBM binding z-score [7]: -0.144
PBM binding z-score [8]: -0.802

TCTATTAGTCGAAGGGCAACCGACGAGTCCGTTT
PBM binding z-score [1]: 1.15
PBM binding z-score [2]: 0.394
PBM binding z-score [3]: 0.638
PBM binding z-score [4]: 1.56
PBM binding z-score [5]: 0.534
PBM binding z-score [6]: 0.187
PBM binding z-score [7]: -0.0492
PBM binding z-score [8]: 1.35

ATCTCTAGGTAACCAAGTTCAGTCAATGCCGAAC
PBM binding z-score [1]: 2
PBM binding z-score [2]: 1.22
PBM binding z-score [3]: 1.21
PBM binding z-score [4]: 1.27
PBM binding z-score [5]: 0.744
PBM binding z-score [6]: 1.86
PBM binding z-score [7]: 1.06
PBM binding z-score [8]: 3.43
